The values that follow come from PubChem BioAssay (EPA / NIEHS).

Inconclusive results are not listed. Activity calls are given as the source filed them. How the source made its calls: active means hit-call score of the fitted dose curve at least 0.9, where 1 is the maximum; inconclusive means response in the unintended direction; inactive means score below 0.9.

The term AC50 denotes the concentration at which the activity in the assay is half-maximal.

Test [1] concerns the target Estrogen receptor beta (Homo sapiens) (UniProt Q92731). Kind of test: OT_ER_ERbERb_0480: Odyssey Thera (OT) 8-hour HEK293T Protein-Complementation Assay for Estrogen Receptor-beta/-beta Homodimer (AID 2283357).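 Further: active means signal gain over DMSO baseline.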 The method in brief:
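Fluorescence intensity, nuclear for agonists and nuclear plus cytoplasmic for antagonists, was quantified by laser scanning cytometry versus vehicle after 8 h treatment. The cells were HEK293T stably carrying ER beta LBD fragment-complementation partners.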

The target of another test is PGR (gene 5241) (UniProt P06401). Briefly: NVS_NR_hPR: NovaScreen (NVS) Nuclear Receptor Binding Assay for human Progestron Receptor (PR) (AID 2283360).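 Further: active means loss of bound radioligand signal versus DMSO baseline.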 The essentials:
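T47D lysate; tritiated or iodinated radioligand; scintillation count at 18 h. DMSO = negative control/baseline. Primary: 25 uM, duplicate. Secondary: concentration series for actives.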

The target of test [2] is human Thyroid Receptor Alpha (TRa), THRA (gene 7067) (UniProt P10827). Briefly: NVS_NR_hTRa_Antagonist: NovaScreen (NVS) Nuclear Receptor Binding Assay for human Thyroid Receptor Alpha Antagonism (TRa) (AID 2283362).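 Further: activity is loss of signal relative to DMSO baseline.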 The essentials: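 Cell-free AlphaLISA chemiluminescent binding read 1 h after dosing, antagonist mode; signal loss versus DMSO baseline. Primary screen in duplicate at 25 uM, then concentration series for actives.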

Test [3] deals with Glucocorticoid receptor (Homo sapiens) (UniProt P04150). Briefly: NVS_NR_hGR: NovaScreen (NVS) Nuclear Receptor Binding Assay for human Glucocorticoid Receptor (GR) (AID 2283363).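 On AC50: activity is loss of specific radioligand binding signal relative to DMSO.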 The essentials: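 Cell-free radioligand displacement assay on extracted human GR, read 16 h after dosing by filter-based scintillation counting. Screened in duplicate at 25 uM, then concentration series for actives; loss of signal versus DMSO baseline.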

The target in test [4] is Peroxisome proliferator-activated receptor gamma (Homo sapiens) (UniProt P37231). Kind of test: NVS_NR_hPPARg: NovaScreen (NVS) Nuclear Receptor Binding Assay for human Peroxisome Proliferator-activated Receptor gamma (PPARg) (AID 2283370). The essentials: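 Cell-free fluorescence polarization binding to human PPARg protein, read 2 h after dosing. Primary screen in duplicate at 25 uM, actives followed in concentration series; loss of signal relative to DMSO scored.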

Test [5] addresses Retinoic acid receptor alpha (Homo sapiens) (UniProt P10276). Briefly: NVS_NR_hRAR_Antagonist: NovaScreen (NVS) Nuclear Receptor Binding Assay for human Retinoic Acid Alpha Receptor Antagonism (RAR) (AID 2283358). The method in brief: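 Cell-free TR-FRET binding assay with extracted human RARalpha in antagonist mode, read 2 h after dosing. Loss of signal was fitted relative to DMSO; the primary screen used 25 uM in duplicate, with concentration series on follow-up.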

The target in test [6] is Estrogen receptor (Homo sapiens) + Estrogen receptor beta (Homo sapiens) (UniProt P03372+Q92731). Kind of test: OT_ER_ERaERb_1440: Odyssey Thera (OT) 24-hour HEK293T Protein-Complementation Assay for Estrogen Receptor-alpha/-beta Homodimer (AID 2283356).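 Further: heteromer of ER alpha and ER beta binding domains; hits raise reporter fluorescence and both agonists and antagonists give an increase.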 The essentials:
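HEK293T stably expressing a PCA of ER alpha LBD (aa 310-547) and ER beta LBD (aa 263-489). After 24 h compound exposure, mean fluorescence intensity in nucleus (agonists) or nucleus and cytoplasm (antagonists) measured by laser scanning cytometry versus vehicle.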

The target in test [7] is rat Androgen Receptor (AR), Ar (gene 24208) (UniProt P15207). Briefly: NVS_NR_rAR: NovaScreen (NVS) Nuclear Receptor Binding Assay for rat Androgen Receptor (AR) (AID 2283366). The essentials: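 Cell-free radioligand binding on extracts of prostate from testosterone-pretreated rats, read by filter-based scintillation counting 18 h after dosing. Loss of bound signal fitted positively versus DMSO; primary screen in duplicate at 25 uM, actives followed up in concentration series.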

The test system of test [8] is guinea pig Dopamine Transporter (DAT), gene 100714898. Kind of test: NVS_TR_gDAT: NovaScreen (NVS) Transporter Assay for guinea pig Dopamine Transporter (DAT) (AID 2283369).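 Further: active compounds lower bound radioligand signal relative to DMSO.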 The essentials:
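Guinea pig striatal membranes, cell-free radioligand binding with filter-based scintillation counting, read 2 h after dosing. Loss of signal versus DMSO baseline; single-concentration primary (25 uM) then concentration-response up to 50 uM.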

Test [9] has as its target human Dopamine Transporter (DAT), SLC6A3 (gene 6531) (UniProt Q01959). Briefly: NVS_TR_hDAT: NovaScreen (NVS) Transporter Assay for human Dopamine Transporter (DAT) (AID 2283374).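 Further: activity means loss of bound radioligand signal relative to DMSO.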 The method in brief: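 Cell-free radioligand displacement binding at human DAT, 1 h after dosing, with filtration and scintillation counting. Primary screen in duplicate at 25 uM, actives then in concentration series. Loss of bound signal versus DMSO scored.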

The target of test [10] is guinea pig Sigma Receptor, Non-selective Binding, SIGMAR1 (gene 100135589) (UniProt Q60492). Kind of test: NVS_OR_gSIGMA_NonSelective: NovaScreen (NVS) Nuclear Receptor Binding Assay for guinea pig Sigma Receptor, Non-selective Binding (AID 2283367). The method in brief: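 Radioligand displacement on guinea pig brain membranes, read by filter-based scintillation counting 1 h after dosing. Loss of signal versus DMSO; initial duplicate single-point screen at 25 uM, actives followed in concentration series.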

The target of test [11] is human Serotonin Transporter (SERT), SLC6A4 (gene 6532) (UniProt P31645). Kind of test: NVS_TR_hSERT: NovaScreen (NVS) Transporter Assay for human Serotonin Transporter (SERT) (AID 2283372). The essentials:
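Radioligand binding to native SERT in human platelet membranes, read by filter-based scintillation counting 1 h after dosing. Primary screen in duplicate at 25 uM; actives followed up in concentration series; loss of signal versus DMSO baseline.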

Test [12] addresses Nuclear receptor subfamily 1 group I member 2 (Homo sapiens) (UniProt O75469). Kind of test: NVS_NR_hPXR: NovaScreen (NVS) Nuclear Receptor Binding Assay for human Pregnane X Receptor (PXR) (AID 2283365).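 Further: a drop in FRET signal versus DMSO baseline means the compound binds.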 The method in brief:
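Cell-free TR-FRET binding assay with extracted human PXR protein, read 2 h after dosing. Primary screen run in duplicate at 25 uM, actives followed in concentration series; loss of signal fitted against DMSO baseline.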

Test [13] has as its system rat Norepinephrine Transporter (NET), gene 83511. Kind of test: NVS_TR_rNET: NovaScreen (NVS) Transporter Assay for rat Norepinephrine Transporter (NET) (AID 2283373). The essentials: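 Rat forebrain membranes; radioligand binding measured by filter-based scintillation counting 1 hour after dosing. Loss of specific binding versus DMSO baseline scored; primary screen in duplicate at 25 uM, actives followed up in concentration series.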

The target in test [14] is Norway rat Vesicular Monoamine Transporter (VMAT2), neurotransmitter transporter, Slc18a2 (gene 25549) (UniProt Q01827). Kind of test: NVS_TR_rVMAT2: NovaScreen (NVS) Transporter Assay for Norway rat Vesicular Monoamine Transporter (VMAT2), neurotransmitter transporter (AID 2283376).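 Further: actives lower the bound radioligand signal below the DMSO level.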 The method in brief:
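Radioligand displacement binding on rat forebrain tissue preparation, filter-based scintillation read-out 1 hour after dosing. Primary screen in duplicate at 25 uM, then concentration series for actives; loss of signal versus DMSO.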

The target of test [15] is human Norepinephrine Transporter (NET), SLC6A2 (gene 6530) (UniProt P23975). Briefly: NVS_TR_hNET: NovaScreen (NVS) Transporter Assay for human Norepinephrine Transporter (NET) (AID 2283377).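 Further: displacement of radioligand from human NET seen as loss of scintillation signal.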 The method in brief: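 Cell-free radioligand binding using CHO-derived membrane protein expressing human NET, read by filter scintillation counting 1 h after dosing; loss of signal vs DMSO. Initial duplicate screen at 25 uM, actives retested in concentration series.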

Test [16] has as its target human Adenosine Transporter (Adot), SLC29A1 (gene 2030) (UniProt Q99808). Kind of test: NVS_TR_hAdoT: NovaScreen (NVS) Transporter Assay for human Adenosine Transporter (Adot) (AID 2283368). The method in brief:
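U937-derived membranes, cell-free radioligand binding, filter scintillation 1 h after dosing. 25 uM duplicate screen; hits (e.g. 30% inhibition) run in concentration-response up to 50 uM; loss of signal versus DMSO.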

Test [17] addresses rat Serotonin Transporter (SERT), Slc6a4 (gene 25553) (UniProt P31652). Briefly: NVS_TR_rSERT: NovaScreen (NVS) Transporter Assay for rat Serotonin Transporter (SERT) (AID 2283375). The method in brief:
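Rat forebrain membranes; radioligand displacement at SERT read by filter-based scintillation counting, 1 h after dosing. Screened in duplicate at 25 uM, actives then run in concentration series; loss of signal versus DMSO baseline.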

Chain of PGR (gene 5241) (P06401 whole entry, looked up): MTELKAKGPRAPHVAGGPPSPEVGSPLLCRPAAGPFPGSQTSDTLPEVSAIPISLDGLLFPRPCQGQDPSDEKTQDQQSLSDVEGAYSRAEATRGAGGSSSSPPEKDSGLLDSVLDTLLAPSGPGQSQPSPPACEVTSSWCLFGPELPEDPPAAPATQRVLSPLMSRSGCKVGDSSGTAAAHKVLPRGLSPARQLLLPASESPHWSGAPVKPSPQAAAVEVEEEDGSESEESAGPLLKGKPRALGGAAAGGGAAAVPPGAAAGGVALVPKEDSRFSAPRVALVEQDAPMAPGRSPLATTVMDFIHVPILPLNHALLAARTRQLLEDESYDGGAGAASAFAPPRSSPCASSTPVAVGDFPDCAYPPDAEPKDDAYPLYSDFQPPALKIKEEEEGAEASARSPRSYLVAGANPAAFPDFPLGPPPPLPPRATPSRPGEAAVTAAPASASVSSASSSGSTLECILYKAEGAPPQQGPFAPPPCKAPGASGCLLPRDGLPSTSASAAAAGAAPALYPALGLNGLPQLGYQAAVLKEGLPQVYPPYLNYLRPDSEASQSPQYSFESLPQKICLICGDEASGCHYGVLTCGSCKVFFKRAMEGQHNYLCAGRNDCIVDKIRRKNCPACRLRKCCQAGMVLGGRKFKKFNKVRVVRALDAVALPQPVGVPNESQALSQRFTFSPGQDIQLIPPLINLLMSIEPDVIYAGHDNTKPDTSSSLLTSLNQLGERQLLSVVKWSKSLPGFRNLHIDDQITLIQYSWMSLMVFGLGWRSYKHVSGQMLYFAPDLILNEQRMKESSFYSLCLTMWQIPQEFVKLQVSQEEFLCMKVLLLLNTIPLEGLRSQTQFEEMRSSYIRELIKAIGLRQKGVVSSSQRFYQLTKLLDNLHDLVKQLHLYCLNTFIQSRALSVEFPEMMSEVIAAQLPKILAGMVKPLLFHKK
Chain of Glucocorticoid receptor (Homo sapiens) (P04150 whole entry, looked up): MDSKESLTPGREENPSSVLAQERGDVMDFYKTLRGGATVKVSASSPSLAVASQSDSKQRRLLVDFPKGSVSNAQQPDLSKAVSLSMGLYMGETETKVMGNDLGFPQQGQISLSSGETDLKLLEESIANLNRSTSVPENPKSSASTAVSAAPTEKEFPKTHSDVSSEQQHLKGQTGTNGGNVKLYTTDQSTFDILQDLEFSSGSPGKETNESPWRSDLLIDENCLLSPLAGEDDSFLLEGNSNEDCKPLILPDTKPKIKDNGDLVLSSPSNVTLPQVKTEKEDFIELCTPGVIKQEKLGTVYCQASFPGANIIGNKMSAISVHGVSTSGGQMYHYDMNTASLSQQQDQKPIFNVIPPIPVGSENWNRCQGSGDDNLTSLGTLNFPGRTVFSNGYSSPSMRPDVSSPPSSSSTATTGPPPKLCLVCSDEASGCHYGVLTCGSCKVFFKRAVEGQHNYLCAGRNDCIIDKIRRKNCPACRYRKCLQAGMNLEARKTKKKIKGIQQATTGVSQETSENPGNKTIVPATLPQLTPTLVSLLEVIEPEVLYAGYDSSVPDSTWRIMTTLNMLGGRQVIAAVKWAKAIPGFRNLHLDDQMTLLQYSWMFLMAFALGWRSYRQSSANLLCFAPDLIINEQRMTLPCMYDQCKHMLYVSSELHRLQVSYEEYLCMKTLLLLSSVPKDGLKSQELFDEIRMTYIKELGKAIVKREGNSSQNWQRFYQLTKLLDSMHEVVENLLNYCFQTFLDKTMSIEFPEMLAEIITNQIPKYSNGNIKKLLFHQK
Chain of Estrogen receptor beta (Homo sapiens) (Q92731 whole entry, looked up, the tested form may be a part): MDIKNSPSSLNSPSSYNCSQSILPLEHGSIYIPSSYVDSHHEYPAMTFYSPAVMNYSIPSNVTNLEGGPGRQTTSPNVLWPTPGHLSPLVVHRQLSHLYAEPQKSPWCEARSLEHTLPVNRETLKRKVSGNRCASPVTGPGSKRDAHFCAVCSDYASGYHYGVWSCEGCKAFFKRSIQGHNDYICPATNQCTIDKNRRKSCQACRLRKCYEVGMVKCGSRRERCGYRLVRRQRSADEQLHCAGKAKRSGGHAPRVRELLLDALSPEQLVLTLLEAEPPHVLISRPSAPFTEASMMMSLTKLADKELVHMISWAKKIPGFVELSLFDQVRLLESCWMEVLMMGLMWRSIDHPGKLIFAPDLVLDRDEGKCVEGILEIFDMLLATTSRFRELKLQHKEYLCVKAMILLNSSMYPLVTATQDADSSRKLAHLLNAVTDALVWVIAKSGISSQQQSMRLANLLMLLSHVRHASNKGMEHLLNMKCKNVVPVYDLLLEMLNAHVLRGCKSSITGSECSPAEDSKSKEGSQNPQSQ
Chain of Peroxisome proliferator-activated receptor gamma (Homo sapiens) (P37231 whole entry, looked up): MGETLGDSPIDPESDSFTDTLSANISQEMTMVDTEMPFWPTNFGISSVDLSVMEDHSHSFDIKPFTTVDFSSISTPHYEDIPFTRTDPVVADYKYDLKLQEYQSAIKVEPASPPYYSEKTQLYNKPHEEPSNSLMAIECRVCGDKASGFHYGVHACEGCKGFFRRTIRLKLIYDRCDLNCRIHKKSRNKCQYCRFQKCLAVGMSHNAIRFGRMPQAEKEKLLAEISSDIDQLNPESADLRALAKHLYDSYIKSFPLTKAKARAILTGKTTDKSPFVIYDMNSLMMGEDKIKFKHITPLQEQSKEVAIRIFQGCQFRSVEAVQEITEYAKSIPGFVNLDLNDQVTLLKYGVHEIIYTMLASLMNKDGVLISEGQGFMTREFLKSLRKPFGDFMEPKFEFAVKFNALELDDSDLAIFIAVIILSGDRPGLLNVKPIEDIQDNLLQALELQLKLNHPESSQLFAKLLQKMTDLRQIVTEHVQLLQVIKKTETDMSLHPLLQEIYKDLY
Chain of human Dopamine Transporter (DAT), SLC6A3 (gene 6531) (Q01959 whole entry, looked up): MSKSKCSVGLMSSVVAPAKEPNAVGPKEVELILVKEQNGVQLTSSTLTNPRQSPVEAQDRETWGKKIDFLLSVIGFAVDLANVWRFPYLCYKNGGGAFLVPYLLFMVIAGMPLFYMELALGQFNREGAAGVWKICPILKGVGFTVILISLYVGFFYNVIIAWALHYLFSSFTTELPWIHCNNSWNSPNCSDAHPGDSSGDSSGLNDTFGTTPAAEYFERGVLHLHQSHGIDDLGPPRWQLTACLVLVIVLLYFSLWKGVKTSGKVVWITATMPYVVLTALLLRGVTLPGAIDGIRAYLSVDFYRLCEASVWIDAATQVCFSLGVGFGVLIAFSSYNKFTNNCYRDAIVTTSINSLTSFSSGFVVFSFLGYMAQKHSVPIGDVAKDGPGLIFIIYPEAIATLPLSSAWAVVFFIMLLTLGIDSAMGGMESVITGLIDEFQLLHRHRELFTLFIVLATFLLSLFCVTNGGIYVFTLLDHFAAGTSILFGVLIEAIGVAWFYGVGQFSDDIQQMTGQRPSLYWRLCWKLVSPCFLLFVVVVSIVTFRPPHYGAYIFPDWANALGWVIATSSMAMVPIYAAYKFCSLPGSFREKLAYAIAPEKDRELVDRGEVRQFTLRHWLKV
Chain of Retinoic acid receptor alpha (Homo sapiens) (P10276 whole entry, looked up): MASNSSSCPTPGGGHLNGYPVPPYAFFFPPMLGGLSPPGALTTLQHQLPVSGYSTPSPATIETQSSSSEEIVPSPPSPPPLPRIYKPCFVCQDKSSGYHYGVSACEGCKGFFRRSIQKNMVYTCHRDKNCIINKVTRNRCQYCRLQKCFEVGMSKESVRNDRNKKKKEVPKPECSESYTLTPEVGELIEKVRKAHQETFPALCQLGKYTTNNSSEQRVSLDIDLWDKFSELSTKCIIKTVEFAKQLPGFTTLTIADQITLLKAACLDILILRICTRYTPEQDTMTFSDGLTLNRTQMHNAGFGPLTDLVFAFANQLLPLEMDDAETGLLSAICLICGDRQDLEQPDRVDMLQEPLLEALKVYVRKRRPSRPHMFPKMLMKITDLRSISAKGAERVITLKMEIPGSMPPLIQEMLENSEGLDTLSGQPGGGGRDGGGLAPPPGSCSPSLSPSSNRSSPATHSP
Chain of human Thyroid Receptor Alpha (TRa), THRA (gene 7067) (P10827 whole entry, looked up): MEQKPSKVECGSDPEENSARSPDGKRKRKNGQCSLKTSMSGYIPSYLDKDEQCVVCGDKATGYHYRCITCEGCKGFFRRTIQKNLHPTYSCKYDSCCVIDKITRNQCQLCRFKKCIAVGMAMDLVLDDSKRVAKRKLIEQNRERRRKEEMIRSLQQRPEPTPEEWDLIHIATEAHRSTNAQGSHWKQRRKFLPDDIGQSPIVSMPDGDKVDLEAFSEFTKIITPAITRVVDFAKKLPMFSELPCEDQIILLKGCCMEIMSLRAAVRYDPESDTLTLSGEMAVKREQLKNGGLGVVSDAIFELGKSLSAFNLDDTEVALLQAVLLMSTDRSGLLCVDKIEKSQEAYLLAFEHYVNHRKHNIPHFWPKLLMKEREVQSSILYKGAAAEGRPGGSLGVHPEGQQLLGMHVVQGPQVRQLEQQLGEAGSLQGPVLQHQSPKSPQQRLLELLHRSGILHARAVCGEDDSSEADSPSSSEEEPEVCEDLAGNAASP
Chain of guinea pig Sigma Receptor, Non-selective Binding, SIGMAR1 (gene 100135589) (Q60492 whole entry, looked up): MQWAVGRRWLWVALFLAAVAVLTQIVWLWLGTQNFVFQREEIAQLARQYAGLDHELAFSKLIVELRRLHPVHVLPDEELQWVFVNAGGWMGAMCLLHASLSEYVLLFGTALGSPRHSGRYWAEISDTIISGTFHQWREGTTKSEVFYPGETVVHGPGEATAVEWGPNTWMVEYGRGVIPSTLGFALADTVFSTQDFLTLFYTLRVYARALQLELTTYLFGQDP
Chain of human Adenosine Transporter (Adot), SLC29A1 (gene 2030) (Q99808 whole entry, looked up): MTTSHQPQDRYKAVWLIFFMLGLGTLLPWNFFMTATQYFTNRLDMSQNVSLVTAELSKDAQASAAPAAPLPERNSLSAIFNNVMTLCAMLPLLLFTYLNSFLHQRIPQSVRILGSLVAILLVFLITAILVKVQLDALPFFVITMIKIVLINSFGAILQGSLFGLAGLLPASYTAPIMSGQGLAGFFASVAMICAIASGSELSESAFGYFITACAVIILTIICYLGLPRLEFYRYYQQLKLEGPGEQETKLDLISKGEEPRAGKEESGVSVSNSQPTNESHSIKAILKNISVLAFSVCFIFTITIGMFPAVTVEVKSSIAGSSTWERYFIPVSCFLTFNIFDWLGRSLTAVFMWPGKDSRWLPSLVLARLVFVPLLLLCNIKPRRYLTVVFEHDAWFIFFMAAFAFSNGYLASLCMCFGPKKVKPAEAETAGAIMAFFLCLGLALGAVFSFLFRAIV

Turning to `CCCSP(=O)(OCC)Oc1ccc(Br)cc1Cl` (configuration not stated), the AC50 in test [1] was 29.8 µM (active); with PGR (gene 5241), 25 µM (active).
In the case of `CN(C)NC(=O)CCC(=O)O`, the half-maximal activity concentration (AC50) in test [1] was 50 µM (active).
`CCC(CC)Nc1c([N+](=O)[O-])cc(C)c(C)c1[N+](=O)[O-]`: the AC50 in test [1] is 12.6 µM (active). In addition, the compound was classed as inactive (with PGR (gene 5241); in [2]; in test [3]; in test [4]).
Turning to `CCNc1nc(Cl)nc(NC(C)(C)C#N)n1`, the call in [1] was inactive.
As for `CNc1cnn(-c2cccc(C(F)(F)F)c2)c(=O)c1Cl`, the outcome (in [1]; in test [5]; in the test with PGR (gene 5241); in test [3]; in [4]) was inactive.
Regarding `CCCCN(CC)c1c([N+](=O)[O-])cc(C(F)(F)F)cc1[N+](=O)[O-]`, the result (in test [1]; in [5]; with PGR (gene 5241); in test [2]; in test [3]; in test [4]) was inactive.
`CNC(=O)ON=C(SC)C(=O)N(C)C`: the outcome (in test [6]; in test [1]; in test [5]; in the test with PGR (gene 5241); in [2]; in test [7]) was inactive.
`CN(C)C(=O)Nc1cccc(C(F)(F)F)c1`: the compound was classed as inactive in test [1].
`COc1cccc(C(=O)NN(C(=O)c2cc(C)cc(C)c2)C(C)(C)C)c1C`: the outcome in [1] and in test [5] was inactive.
Take `Cc1ccn2nc(S(=O)(=O)Nc3c(F)cccc3F)nc2n1`: the compound was classed as inactive in test [1].
For the compound `CCCCOC(=O)c1ccccc1C(=O)O`, the outcome in [1], in test [5], in test [7], in [8] and in test [4] was inactive. For the same compound, the concentration at half-maximal activity (AC50) in [9] was 8.41 µM (active).
As for `S=C1NCCN1`, the compound was classed as inactive in [5], in test [2] and in test [10].
Regarding `COP(=O)(OC)C(O)C(Cl)(Cl)Cl` (configuration not stated), the outcome in [5] was inactive.
On to `CCOP(=S)(OCC)Oc1ccc2c(C)c(Cl)c(=O)oc2c1`, for which, in the test with PGR (gene 5241), the AC50 is 1.13 µM (active).
With `C[N+]1(C)CCCCC1`, the compound was called inactive in test [1] and in [11].
For the compound `CCOP(=S)(OCC)OC(Cl)C(Cl)(Cl)Cl` (configuration not stated), in test [1], the half-maximal activity concentration (AC50) was 38.6 µM (active). Further, in test [4], the result was inactive.
Turning to `CC[C@H](C)[C@H]1O[C@]2(C=C[C@@H]1C)C[C@@H]1C[C@@H](C/C=C(\C)[C@@H](O[C@H]3C[C@H](OC)[C@@H](O[C@H]4C[C@H](OC)[C@@H](NC)[C@H](C)O4)[C@H](C)O3)[C@@H](C)/C=C/C=C3\CO[C@@H]4[C@H](O)C(C)=C[C@@H](C(=O)O1)[C@]34O)O2`, the compound was called inactive (with PGR (gene 5241); in [13]; in [9]). Also, the AC50 in test [12] was 6.81 µM (active); in [14] it was 4.68 µM (active); in [15], 5.29 µM (active).
In the case of `CC(COc1ccc(Oc2ccccc2)cc1)Oc1ccccn1` (configuration not stated), the compound was classed as inactive (in test [1]; with PGR (gene 5241); in test [7]; in [4]; in test [9]).
Regarding `CCCOCC(=Nc1ccc(Cl)cc1C(F)(F)F)n1ccnc1`, the outcome (in test [1]; in the test with PGR (gene 5241); in test [8]; in test [11]; in test [17]; in [14]) was inactive. For the same compound, the AC50 in test [3] is 7.9 µM (active); in test [10], 7.82 µM (active); in test [16], 25 µM (active); in [4], 17.6 µM (active); in [9], 10.2 µM (active).
